Records with an inconclusive call do not appear. The source made the active and inactive calls. The call rests on the fitted dose curve; in most records, active means well fitted cell-killing curve with a large enough effect; inconclusive means small, poorly fitted or top-dose-only effect, or effect the other way; inactive means flat fitted curve, though single readings scatter.
Tests used:
Assay in all cases: Primary qHTS to identify gynecologic anti-cancer compounds using libraries of approved drugs and bioactive compounds (AID 1345084); further: nearly all actives have a fitted effect of over 55% in size
Conditions in all cases: Gynecologic cancer cell panel viability, ATPlite luminescence, 48 h; series mostly up to 57.5 µM
OV90 = tested on: OV90
Procedure, shortened: (§1)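 In this quantitative HTS, cell killing is estimated from loss of ATP-dependent luciferase light. Cells see five compound concentrations over a 48 h exposure.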

PA-1 = tested on: PA-1
Procedure, shortened: as §1

SKOV3 = tested on: SKOV3
Procedure, shortened: as §1

Tov-21-G = tested on: Tov-21-G
Procedure, shortened: as §1

Tov112D = tested on: Tov112D
Procedure, shortened: as §1
On the % scale 0 is the no-effect control and ±100 the full control effect.

CC1(C)CC[C@]2(C(=O)O[C@@H]3O[C@H](CO)[C@@H](O)[C@H](O)[C@H]3O)CC[C@]3(C)C(=CCC4[C@@]5(C)C[C@H](O)[C@H](O[C@@H]6O[C@H](C(=O)O)[C@@H](O)[C@H](O)[C@H]6O)[C@@](C)(CO)C5CC[C@]43C)C2C1 (stereo not given in full)
inactive: activity change, negative = cytotoxicity (OV90) -11.4% [at 6.55 µM] | activity change, negative = cytotoxicity (PA-1) 1.64% [at 6.55 µM] | activity change, negative = cytotoxicity (SKOV3) 14.6% [at 6.55 µM] | activity change, negative = cytotoxicity (Tov-21-G) -2.15% [at 6.55 µM] | activity change, negative = cytotoxicity (Tov112D) 8.5% [at 6.55 µM]

CC(=O)N[C@H]1[C@H](O[C@H]2CC[C@]3(C)C4CC=C5[C@@H]6CC(C)(C)CC[C@]6(C(=O)O)[C@H](O)C[C@@]5(C)[C@]4(C)CC[C@H]3C2(C)C)O[C@H](CO)[C@@H](O)[C@@H]1O (stereo not given in full)
inactive: Potency (OV90) | Potency (PA-1) | Potency (SKOV3) | Potency (Tov-21-G) | Potency (Tov112D)

CC1(C)CC[C@]2(C(=O)O[C@@H]3O[C@H](CO)[C@@H](O)[C@H](O)[C@H]3O)CC[C@]3(C)C(=CCC4[C@@]5(C)C[C@@H](O)[C@H](O)[C@@](C)(CO)C5[C@H](O)C[C@]43C)C2C1 (stereo not given in full)
inactive: Potency (OV90) | Potency (PA-1) | Potency (SKOV3) | Potency (Tov-21-G) | Potency (Tov112D)

C=C[C@@]1(C)CCC2=C([C@H]1OC(C)=O)[C@H](OC(C)=O)CC1[C@](C)(C(=O)OC)CC[C@H](OC(C)=O)[C@]21C (stereo not given in full)
inactive: Potency (OV90) | Potency (PA-1) | Potency (SKOV3) | Potency (Tov-21-G) | Potency (Tov112D)

O=C(O)c1ccnc(-c2cc(C(=O)NCCc3ccccc3)ccn2)c1
inactive: Potency (OV90) | Potency (PA-1) | Potency (SKOV3) | Potency (Tov-21-G) | Potency (Tov112D)

CC(=O)OC1C(O)/C(C)=C\C2C(OC(=O)c3ccccc3)C(C)CC2(OC(C)=O)C(OC(C)=O)C(C)/C=C/C(C)(C)C1OC(C)=O (stereo not given)
inactive: Potency (OV90) | Potency (PA-1) | Potency (SKOV3) | Potency (Tov-21-G) | Potency (Tov112D)

C=C1CCC(OC(C)=O)C2(C)CC3OC(=O)C(C)=C3CC12 (stereo not given)
inactive: Potency (OV90) | Potency (PA-1) | Potency (SKOV3) | Potency (Tov-21-G) | Potency (Tov112D)

C=CCC/C=C/C#CCCCCCCCC[C@H]1C(=O)O[C@H](C)[C@@H]1O
inactive: Potency (OV90) | Potency (PA-1) | Potency (SKOV3) | Potency (Tov-21-G) | Potency (Tov112D)

C=C[C@H]1[C@H](O[C@@H]2O[C@H](CO)[C@@H](O)[C@H](OC(=O)/C=C/c3ccc(O)c(OC)c3)[C@H]2O)OC=C2C(=O)OCC[C@]21O
inactive: Potency (OV90) | Potency (PA-1) | Potency (SKOV3) | Potency (Tov-21-G) | Potency (Tov112D)

C/C(=C\CCC(C)C1CC(O)C2(C)C3CCC4C(C)(C)C(OC5OCC(O)C(O)C5O)CCC45CC35CC(O)C12C)C(=O)O (stereo not given)
inactive: Potency (OV90) | Potency (PA-1) | Potency (SKOV3) | Potency (Tov-21-G) | Potency (Tov112D)

Cc1occc(=O)c1O[C@@H]1O[C@H](CO)[C@@H](O)[C@H](O)[C@H]1O
inactive: Potency (OV90) | Potency (PA-1) | Potency (SKOV3) | Potency (Tov-21-G) | Potency (Tov112D)

COc1cc([C@H]2OC[C@](O)(Cc3ccc(O[C@@H]4O[C@H](CO)[C@@H](O)[C@H](O)[C@H]4O)c(OC)c3)[C@@H]2CO)ccc1O
inactive: Potency (OV90) | Potency (PA-1) | Potency (SKOV3) | Potency (Tov-21-G) | Potency (Tov112D)

C=C(C)[C@@H]1CC[C@]2(CO)CC[C@]3(C)[C@H](CC[C@@H]4[C@@]5(C)CC[C@H](O)C(C)(C)[C@@H]5CC[C@]43C)[C@@H]12
inactive: Potency (OV90) | Potency (PA-1) | Potency (SKOV3) | Potency (Tov-21-G) | Potency (Tov112D)

O=C(O)[C@H](Cc1ccccc1)Oc1ccc(-c2ccccc2)cc1
inactive: Potency (OV90) | Potency (PA-1) | Potency (SKOV3) | Potency (Tov-21-G) | Potency (Tov112D)

COc1cc(/C=C/C(=O)OC[C@H]2O[C@@H](OC3CC(C)=C(C(=O)O)C(C)(C)C3)[C@H](O)[C@@H](O)[C@@H]2O)cc(OC)c1O (stereo not given in full)
inactive: Potency (OV90) | Potency (PA-1) | Potency (SKOV3) | Potency (Tov-21-G) | Potency (Tov112D)

CC1CC(O)/C=C/C(O)/C=C\C(=O)O1 (stereo not given)
inactive: Potency (OV90) | Potency (PA-1) | Potency (SKOV3) | Potency (Tov-21-G) | Potency (Tov112D)

CC1CC(=O)C2=C(O1)OC1(C)CCC3C(C)(C)C4OC4C(=O)C3(C)C1C2 (stereo not given)
inactive: Potency (OV90) | Potency (PA-1) | Potency (SKOV3) | Potency (Tov-21-G) | Potency (Tov112D)

CC(C)=CCc1c(O)cc2oc3cc(C)cc(O)c3c2c1C
inactive: Potency (OV90) | Potency (PA-1) | Potency (SKOV3) | Potency (Tov-21-G) | Potency (Tov112D)

O=C(OC[C@H]1O[C@@H](Oc2ccccc2COC(=O)C2(O)C=CCCC2O)[C@H](O)[C@@H](O)[C@@H]1O)c1ccccc1 (stereo not given in full)
inactive: Potency (OV90) | Potency (PA-1) | Potency (SKOV3) | Potency (Tov-21-G) | Potency (Tov112D)

CC(=C\C(C)O)/C=C(\C)C(=O)CC1CC(CC(N)=O)CC(=O)O1 (stereo not given)
inactive: Potency (OV90) | Potency (PA-1) | Potency (SKOV3) | Potency (Tov-21-G) | Potency (Tov112D)
